From PubChem
DT40 TDP1 no CPT = qHTS for Inhibitors of human tyrosyl-DNA phosphodiesterase 1 (TDP1): qHTS in cells in absence of CPT | 420,000 compounds, 15% hits | DT40 Tdp1-/- hTDP1 cells, no CPT, ATP luminescence, 48 h | Potency, µM (doses to about 46.2 µM), for the others: at the highest dose activity change, negative = growth inhibition, most hits filed as inhibitors; note: potency is the fitted concentration of half-maximal effect; % is set by controls: 0 for no effect and ±100 for the full control effect; nearly all actives have a fitted effect of over 55% in size
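Chicken DT40 Tdp1-/- cells stably complemented with human TDP1 were seeded at 400 cells/well with DMSO in place of 20 nM camptothecin. After compound pinning, cells grew at least 48 hr at 37 °C; viability read by CellTiter-Glo luminescence.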
IL-1B inflam inh = blocks inflammasome-driven IL-1 beta release | THP-1 LPS/ATP IL-1B secretion, AlphaLISA, 16 h; hits give low values | activity change, % at 57.5 µM | 360,000 compounds, 4.7% hits | AID 743279; in the data active = activity change below about -50%; inconclusive = mostly about -30% to -49%; note: % is set by controls: 0 for no effect and ±100 for the full control effect
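THP-1 cells pretreated 1 hr with compounds (up to 57.5 uM final), then stimulated with LPS (250 ng/mL final) plus ATP (1.25 mM final); secreted IL-1B measured by AlphaLISA after 16 hr, decreased signal indicating inhibition.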
HepG2 viability = counter-screen for TGF-b inhibitors: cytotoxicity in HepG2 cells | 410,000 compounds, 0.76% hits | AID 588856 | HepG2 CAGA-GFP viability, ATP luminescence, 18 h | Potency, µM (series often up to 46.1 µM), inactives show top-dose activity change, negative = cytotoxicity, most hits filed as cytotoxic; note: potency is the fitted concentration of half-maximal effect
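HepG2 CAGA-GFP cells (1000/well, DMEM with 1% FBS) received compound, then TGF-beta at 500 pg/mL final, and were incubated 18 hours at 37 degrees C. Viability was read by CellTiter-Glo luminescence. Media-only wells were set as complete cell-killing and DMSO as no toxicity.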
DT40 TDP1 CPT = growth inhibition of DT40 Tdp1-/-;hTDP1 cells with camptothecin (screen for TDP1 inhibitors). chicken DT40 Tdp1-/-;hTDP1 cells + 20 nM CPT, ATP luminescence, 48 h. Potency, µM (series often up to 46.2 µM), without a hit: at the top dose activity change, negative = growth inhibition, hits mostly inhibitors. 420,000 compounds, 12% hits. AID 686979; note: potency is the fitted concentration of half-maximal effect; % is set by controls: 0 for no effect and ±100 for the full control effect; nearly all actives have a fitted effect of over 55% in size
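Chicken DT40 Tdp1-/- cells complemented with human TDP1, 400 cells/well, exposed to compounds plus 20 nM camptothecin for at least 48 h at 37 C; viability read as ATP content by CellTiter-Glo luminescence.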
TGFb SMAD3 inh = inhibitors of TGF-b signaling; Potency, µM (titrated, usually from 46.1 µM), for inactives: top-dose activity, negative = inhibition, usual class: inhibitors; HepG2 CAGA-GFP TGF-b/SMAD3 reporter, GFP fluorescence, 18 h; TGF-beta stimulated, 500 pg/mL final; 410,000 compounds, 1.2% hits; note: potency is the fitted concentration of half-maximal effect; % is set by controls: 0 for no effect and ±100 for the full control effect; nearly all actives have a fitted effect of over 65% in size
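Inhibition was scored as loss of TGF-beta-induced (500 pg/mL final, 18 hours, 37 degrees C) GFP in HEPG2 cells carrying a CAGA-GFP reporter, in DMEM with 1% FBS. Well GFP was summed per cell; Activity was normalised to unstimulated and stimulated DMSO wells, then concentration-response fitting.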
TDP1 inh = blocks human tyrosyl-DNA phosphodiesterase 1; Q9NUW8; recombinant TDP1, AlphaScreen DNA substrate cleavage; Potency, µM (titrated, usually from 130 µM), for the others: at the top dose activity change, negative = inhibition, most hits filed as inhibitors; 350,000 compounds, 0.28% hits; AID 485290; note: potency is the fitted concentration of half-maximal effect; % is set by controls: 0 for no effect and ±100 for the full control effect; nearly all actives have a fitted effect of over 40% in size
Target sequence (Q9NUW8 whole entry, looked up): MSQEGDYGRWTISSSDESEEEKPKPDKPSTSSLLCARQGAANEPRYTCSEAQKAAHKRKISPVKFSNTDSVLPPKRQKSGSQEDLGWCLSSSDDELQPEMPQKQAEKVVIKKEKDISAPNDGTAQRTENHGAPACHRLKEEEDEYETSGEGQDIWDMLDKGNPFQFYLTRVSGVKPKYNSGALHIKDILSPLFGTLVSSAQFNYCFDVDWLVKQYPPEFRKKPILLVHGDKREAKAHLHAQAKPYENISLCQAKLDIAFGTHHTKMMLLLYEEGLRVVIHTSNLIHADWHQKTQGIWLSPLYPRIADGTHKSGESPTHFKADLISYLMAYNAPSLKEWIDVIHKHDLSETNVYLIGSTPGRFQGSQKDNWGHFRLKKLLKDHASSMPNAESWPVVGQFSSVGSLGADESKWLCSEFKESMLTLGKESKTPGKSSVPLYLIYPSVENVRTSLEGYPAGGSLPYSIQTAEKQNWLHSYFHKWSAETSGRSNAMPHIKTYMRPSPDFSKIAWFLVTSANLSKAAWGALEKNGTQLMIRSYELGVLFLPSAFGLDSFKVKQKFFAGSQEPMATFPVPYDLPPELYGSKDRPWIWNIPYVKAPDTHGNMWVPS
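Compounds were preincubated with Tdp1 (1 nM final) for 15 min at room temperature before substrate (15 nM final) started a 5 min reaction; beads (10 ug/ml final) were then added for 10 min before AlphaScreen detection.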
* hit, by the source's call; ? = inconclusive; . = not tested or not shown; ! = a repeat was not active; [ ] = another dose, or the depositor's remark. Only some compounds are listed: those with a hit (about 18% of all), similar ones and a draw of the others. Unless noted, calls come from the whole dose curve; as a rule, active = well fitted curve in the direction sought with a large enough effect; inconclusive = small, poorly fitted or top-dose-only effect, or another doubt; inactive = no such curve, though single readings can be large; an effect the other way counts as inactive or inconclusive.

SMILES	DT40 TDP1 no CPT	IL-1B inflam inh	HepG2 viability	DT40 TDP1 CPT	TGFb SMAD3 inh	TDP1 inh
O=C(CCNC(=O)c1ccccc1Cl)NN=Cc1ccccc1[N+](=O)[O-]	?	-9	-15%	?	2%	0%
COc1cccc(C(C)(O)c2nc(-c3ccc(Cl)cc3)cs2)c1 (stereo not drawn)	?	11	-41%	?	?	.
O=C(Nc1ccccc1)N(Cc1ccc(F)cc1)c1ccccn1	?	.	1%	?	-8%	-9%
NC(N)=NC(N)=Nc1ccc(O)cc1	2%	1	2%	12%	9%	-4%
CC1CCC2(CC1)NC(=O)N(CC(=O)Nc1cccc(S(=O)(=O)N3CCCCC3)c1)C2=O (stereo not drawn)	23µM*	-4	-22%	?	2%	4%
CN(C(=O)COC(=O)c1c[nH]c2ccccc12)c1ccccc1	-19%	-21	0%	-10%	-3%	.
Cc1ccsc1CN1CCc2nnc(CCNC(=O)c3ccc(F)cc3)n2CC1	-10%	.	.	5%	.	.
Cc1ccc(C)c(Cn2c(C(C)NC(=O)c3ccc(F)cc3)nc3ccccc32)c1 (stereo not drawn)	?	.	0%	-3%	-13%	0%
COc1ccc(C)cc1NC(=O)CSc1nc(=O)n(Cc2cccnc2)c2c1CCC2	18µM*	.	-14%	?	-23%	8%
Cc1cc(C)n(CCC(=O)N/N=C/c2ccc(O)cc2)n1	-12%	-4	-3%	-14%	1%	-3%
CC(Oc1ccc(Cl)cc1Cl)c1ccnc(N)n1 (stereo not drawn)	6%	-56*	-1%	6%	-2%	5%
c1nc(NCCc2cnc[nH]2)c2ccc(-c3ccc4c(c3)OCO4)cc2n1	.	.	.	.	.	7%
O=C(Nc1nccs1)c1ccc(Br)s1	29%	4	-15%	-18%	-12%	3%
O=C(CN1c2ccccc2Sc2ccccc21)N/N=C/c1ccc(Cl)cc1Cl	18µM*	-21	4%	?	-7%	.
COc1ccc(Cc2nc3ccc(C(=O)NC4CCOC4)cc3o2)cc1OC (stereo not drawn)	?	2	-5%	12µM*	-9%	.
CC(=O)c1sc(NC(=O)Cc2c(F)cccc2Cl)nc1C	?	-3	1%	-6%	12%	.
Cc1ccc(C)c(Sc2ccc(NC(=O)CCN3C(=O)NC4(CCCC4)C3=O)cc2)c1	?	0	16µM*	?	?	-7%
Cc1ccc(NC(=O)Cn2cc(C(=O)c3ccco3)c3ccccc32)cc1C	18µM*	.	-49%	?	?	2%
Cn1c(=O)c2cc(NC(=O)NCCc3cccs3)ccc2n1Cc1ccccc1	26%	-9	2%	?	-12%	.
NC(=S)NN=C(Cc1ccccc1)Cc1ccccc1	3.7µM*	-13	-46%	5.8µM*	?	5%
CCOC(=O)CSc1ncnc2c1c(-c1ccccc1)cn2-c1ccc(OC)cc1	-10%	24	-26%	-3%	?	0%
CCn1cc(S(=O)(=O)c2ccccc2)c(=O)c2cc(F)c(N3CCCC3)cc21	?	.	3%	21µM*	-3%	2%
Cc1cccc(NS(=O)(=O)c2cc3c(cc2C)n(C)c(=O)c(=O)n3C)c1	?	31	-21%	?	-13%	.
CC(C)C(=O)N1c2nc(C(C)C)nn2C2(CCCCC2)[C@@H]2CCCC[C@@H]21	4.6µM*	.	-14%	6.5µM*	-8%	-3%
Cc1ccc(C2(C)NC(=O)N(CC(=O)Nc3ccc4c(c3)CCC4)C2=O)cc1 (stereo not drawn)	-23%	-25	-8%	?	-19%	2%
SMILES	DT40 TDP1 no CPT	IL-1B inflam inh	HepG2 viability	DT40 TDP1 CPT	TGFb SMAD3 inh	TDP1 inh
Cc1ccc(N(Cc2ccccc2)C(=O)c2cccc(S(=O)(=O)N3CC(C)OC(C)C3)c2)cc1 (stereo not drawn)	16µM*	-29	-7%	21µM*	?	0%[0.505 µM]
O=[N+]([O-])c1ccc2nc(N3CCCC3)sc2c1	18µM*	-6	-16%	?	-11%	.
Cc1ccc(C)c(C(=O)COc2ccccc2[N+](=O)[O-])c1	10µM*	-51*	-61%	5.2µM*	?	3%
COc1cc2c(cc1OC)C(COc1ccc3c(C)cc(=O)oc3c1)N(C(=O)c1ccco1)CC2 (stereo not drawn)	21µM*	-7	-13%	?	12%	1%
O=C(NCc1ccco1)c1cc(-c2ccc(Cl)cc2)on1	-18%	0	-7%	-20%	1%	6%
CC(NC(=O)c1ccc([N+](=O)[O-])o1)C1CC2CCC1C2 (stereo not drawn)	?	-92*	-185%	21µM*	?	-5%
CC(C)N(C(=O)c1ccccc1-c1ccccc1)C(C)C	18µM*	-14	-38%	?	-11%	3%
COc1ccc2c(c1)CCc1c(C(=O)Nc3ccc(OC)c(OC)c3)noc1-2	?	-18	4%	?	17%	4%
O=C(O)COc1ccccc1C=NNc1ccc([N+](=O)[O-])cc1S(=O)(=O)Nc1ccc(Cl)cc1	-1%	7	-16%	8%	?	0%
CC(C)NC(=O)C1C(c2ccc(C(F)(F)F)cc2)=Nc2ccccc2N1C(=O)c1cccc2ccccc12 (stereo not drawn)	?	29	.	?	.	.
CCCC[C@H]1CCCO[C@@](C(=O)NCc2ccccn2)(C(F)(F)F)C1	.	.	-14%	.	-23%	2%
Cn1c(CNC(=O)CSc2nc(-c3cccc(Cl)c3)nc3cc(=O)[nH]n23)nc2ccccc21	1%	.	-17%	-15%	-3%	-3%
COc1ccc(C)c2sc(N3CCN(C(=O)c4cccc(F)c4)CC3)nc12	-25%	.	-4%	-18%	?	8%
O=C(NCc1ccccc1)c1ccc2c(c1)CCN2S(=O)(=O)c1ccccc1	?	.	-3%	?	17%	5%
COc1ccc2oc3cc(C)[n+]([O-])c(-c4ccc(Br)cc4)c3c2c1	0.0082µM*	-3	-8%	?	-31%	-1%
O=C(Nc1ccc(Cl)cc1)N1CCN(Cc2ccc3c(c2)OCO3)CC1	-22%	0	-17%	-13%	-13%	4%
